PTK2B oligo ant – blocks oligomerization of human Pyk2 in cells | Q14289 | 99,000 tested, 0.83% active | z-score (the deposit names both 25 µM and 10 µM) | Q293 cells, Pyk2 FERM NanoBiT luminescence; hits give low values;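 active = Z-score of -3 or lower, scaled per plate to the spread of control and sample wells; inactive = z-score above -3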;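 also: negative z-score means lost luminescence so less FERM oligomerization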
CYP2C9 activ – increases human cytochrome P450 2C9 activity; P11712; activation factor at 5 µM; 96,000 tested, 1.4% active; AID 1024; recombinant CYP2C9, luciferin-H conversion, luminescence; hits give high values; factor 1 = untreated enzyme, 0 = blocked;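 active = activation factor of 2 or more for CYP2C9 at a 5 µM dose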;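 also: 0 = sulfaphenazole-blocked wells and 1 = vehicle-only wells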
CYP2C9 inh – inhibitors of human CYP2C9 | AID 777 | 96,000 tested, 20% active | CYP2C9 Supersomes, luciferin-H conversion, luminescence | inhibition, % at 5 µM | P11712;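 active = blocking of liver enzyme CYP2C9 beyond about 50% at 5 µM, limit read from the data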
CYP2C19 inh – inhibitors of human CYP2C19 | CYP2C19 Supersomes, luciferin-H EGE luminescence, 30 min | inhibition, % at 5 µM | 96,000 tested, 21% active | AID 778;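 active = CYP2C19 inhibition above a set limit at 5 µM in the primary screen, cut at about 50% in these data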;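 also: plate controls were negative control wells for no effect and 2.5 mM tranylcypromine positive control for full effect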
Target sequence (P33261 whole entry, looked up): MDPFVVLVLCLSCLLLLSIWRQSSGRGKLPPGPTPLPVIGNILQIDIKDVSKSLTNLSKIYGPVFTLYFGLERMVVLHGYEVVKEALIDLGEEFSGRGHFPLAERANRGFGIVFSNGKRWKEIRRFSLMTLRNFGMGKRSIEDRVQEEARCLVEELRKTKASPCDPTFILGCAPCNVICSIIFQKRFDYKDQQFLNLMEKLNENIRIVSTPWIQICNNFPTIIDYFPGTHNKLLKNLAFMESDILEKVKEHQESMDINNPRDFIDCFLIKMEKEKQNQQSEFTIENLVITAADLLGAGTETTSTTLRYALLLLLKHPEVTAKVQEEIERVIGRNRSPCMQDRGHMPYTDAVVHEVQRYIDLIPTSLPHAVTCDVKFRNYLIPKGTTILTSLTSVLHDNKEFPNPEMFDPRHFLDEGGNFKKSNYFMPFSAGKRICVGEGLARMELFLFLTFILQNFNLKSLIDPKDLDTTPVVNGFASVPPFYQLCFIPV
CYP2C19 act – increases human CYP2C19 enzyme activity. P33261. recombinant CYP2C19, luciferin-H EGE luminescence; hits give high values; 0 = fully inhibited enzyme, 1 = untreated enzyme. activation factor at 5 µM. 96,000 tested, under 10 active. AID 1025;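 active = activation factor of at least 2 at 5 µM in the primary screen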;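 also: 0 = wells with 2.5 mM tranylcypromine and 1 = vehicle-only wells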
An asterisk follows results filed as active; . = no result shown. An excerpt weighted towards active compounds, which were near 28% of everything screened.

SMILES	PTK2B oligo ant	CYP2C9 activ	CYP2C9 inh	CYP2C19 inh	CYP2C19 act
O=C(COc1ccccc1Cl)c1ccc2c(c1)CCCC2	-0.09	1.9	-93	0	1
Cc1cc(C)c2cc(C#N)c(N3CCCC3)nc2c1	-0.37	1	1	18	0.8
COC(=O)c1ccc2c(c1)C(C)(C)C(/C=C/c1ccccc1O)=[N+]2C	-0.23	0.4	59*	42	0.6
CCCCN(CCCC)c1nc2ccccc2nc1C(C#N)C(=O)NCCCOC (stereo not drawn)	0.55	0.7	28	20	0.8
CCOc1cc(S(=O)(=O)NCc2ccccn2)ccc1Cl	0.14	.	.	.	.
COC(=O)CSc1nc(NC(C)C)nc(N2CCOCC2)n1	1.4	0.8	24	50*	0.5
Cc1nn(C(=O)c2cccnc2)c(C)c1Sc1ccc(Br)cc1	-0.45	0.7	29	70*	0.3
CCc1[nH]nc2c1C(c1cccnc1)C(C#N)=C(N)O2 (stereo not drawn)	-0.57	1.1	-6	-6	1.1
Cc1ccc(NC(=O)CCn2c(=O)oc3ccccc32)c(C)c1	0.73	1	5	29	0.7
CCOC(=O)CCc1c(C)c2ccc(OCC(=O)N(CC)CC)c(C)c2oc1=O	3.8	0.5	51*	34	0.7
Cn1c(SCC(=O)c2ccccc2)nnc1C1CC1	0.07	1	0	50*	0.5
O=C(Cc1ccccc1)N1CCCC1c1ccccc1 (stereo not drawn)	-0.5	0.8	22	79*	0.2
CC1CCC(N2CCN(c3ncccn3)CC2)C1 (stereo not drawn)	0.18	1	3	46	0.5
CCOc1cc(C#N)c(NC(=O)c2cccnc2Cl)cc1OCC	0.61	0.3	65*	-7	1.1
CC(C)C(C)NC(=O)COc1ccc(-c2ccccc2)cc1 (stereo not drawn)	-1.1	0.1	87*	18	0.8
CCN1CCc2c(C#N)c(N3CCCCC3)nc(NCc3ccccc3)c2C1	0.88	0.3	70*	30	0.7
CC(C)c1ccc(NC(=O)C2CC(=O)N=C(N)S2)cc1 (stereo not drawn)	-0.26	1.1	-11	2	1
COc1ccc(-c2ccc(-c3noc(-c4ccccc4C)n3)c(OC)n2)cc1	0.37	1	-2	4	1
CCC(OC(=O)c1cccs1)C(=O)NCc1ccc2c(c1)OCO2 (stereo not drawn)	-0.57	0.2	79*	69*	0.3
CCCCCN=Cc1c(C)[nH]n(-c2nc3ccccc3s2)c1=O	-0.25	0.3	73*	53*	0.5
Cc1cc2cc3c(cc2nc1SCC(=O)OC(C)C)OCO3	-0.35	1	-3	-1	1
CCC(C)NC(=O)C1c2ccccc2C(=O)N1Cc1ccccc1OC (stereo not drawn)	-0.59	0.7	29	14	0.9
Cc1cccc(NC(=O)C2CCCN2S(=O)(=O)c2cccc3cccnc23)c1 (stereo not drawn)	.	0.3	70*	27	0.7
COc1cccc(OCCNC(=O)c2cccc(OC)c2)c1	0.56	1.2	-18	97*	0
Cc1ccccc1CSc1n[nH]c(NS(=O)(=O)c2ccccc2)n1	-1.4	0.8	18	36	0.6
SMILES	PTK2B oligo ant	CYP2C9 activ	CYP2C9 inh	CYP2C19 inh	CYP2C19 act
COC(=O)c1cc(NC(=O)C2COc3ccccc3O2)cc(C(=O)OC)c1 (stereo not drawn)	0.06	0.3	73*	63*	0.4
O=C1/C(=C/c2ccccc2)CSc2sccc21	-0.09	0.6	40	55*	0.5
O=C(NCCCN1CCOCC1)c1ccc(Br)s1	0.31	1.2	-16	26	0.7
Cc1n(CC(O)COC2CCCCC2)c2ccccc2[n+]1C (stereo not drawn)	1.2	.	.	.	.
CCCCC(CC)CN1C(=O)/C(=C/c2ccncc2)SC1=S (stereo not drawn)	-0.49	0.3	70*	62*	0.4
CCOC(=O)c1sc2nc(CC(=O)OC)nc(NCc3ccco3)c2c1C	-0.44	0.2	84*	61*	0.4
Nc1nc2ccc(S(=O)(=O)N3CCCCC3)cc2s1	.	1.5	-46	31	0.7
O=C(C1CC1)N1CCc2cc(S(=O)(=O)N3CCOCC3)ccc21	1.3	1.1	-10	14	0.9

Bioassay records as filed in PubChem BioAssay.
